In PubChem BioAssay (EPA / NIEHS):
Results filed as inconclusive are left out. Calls of active or inactive are those of the source. Rule for the calls, unless noted: active = hit-call score of the fitted dose curve at least 0.9, where 1 is the maximum; inconclusive = response in the unintended direction; inactive = score below 0.9.

Experiments:
[1] = molecular target: Cellular tumor antigen p53 (Homo sapiens) (UniProt P04637); assay: TOX21_p53_BLA_p2_ratio: Tox21 HCT-116 p53 Agonism Beta-lactamase Assay, Ratio, Phase 2 (AID 2283592)
Outline: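 Read-out is the blue/green (460/530 nm, 405 nm excitation) ratio after 2 h CCF4-AM loading, fitted as gain versus DMSO. Compounds, pinned at 217-fold dilution from DMSO stocks, stayed 16 h on HCT-116 beta-lactamase reporter cells seeded 5 h earlier.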

[2] = molecular target: Cellular tumor antigen p53 (Homo sapiens) (UniProt P04637); assay: TOX21_p53_BLA_p3_ratio: Tox21 HCT-116 p53 Agonism Beta-lactamase Assay, Ratio, Phase 3 (AID 2283596)
Outline: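 Cells were seeded at 4000/well, rested 5 h at 37C, then dosed with DMSO compound solutions (217-fold dilution) for 16 h. CCF4-AM substrate was loaded for 2 h at room temperature, and the 460/530 nm emission ratio was fitted for gain of signal versus DMSO.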

[3] = TOX21_p53_BLA_p4_viability: Viability Assessment in the Tox21 HCT-116 p53 Agonism Beta-lactamase Assay, Phase 4 (AID 2283597);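 note: hits lower the luminescence signal meaning cytotoxicity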
Outline: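 Cytotoxicity as reduced cellular ATP (CellTiter-Glo luminescence, 30 min room temperature), measured in the same wells following the CCF4 FRET p53 reading. Human HCT-116 cells received compounds in DMSO (217-fold dilution) for 16 h.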

[4] = molecular target: Cellular tumor antigen p53 (Homo sapiens) (UniProt P04637); assay: TOX21_p53_BLA_p5_ratio: Tox21 HCT-116 p53 Agonism Beta-lactamase Assay, Ratio, Phase 5 (AID 2283599)
Outline: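 HCT-116 cells carrying a p53-inducible beta-lactamase reporter were seeded at 4000 cells/well and dosed after 5 h with compound in DMSO (217-fold dilution). After 16 h at 37C, CCF4-AM substrate was added for 2 h, and the 460/530 nm emission ratio was scored as gain-of-signal versus DMSO.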

[5] = molecular target: Cellular tumor antigen p53 (Homo sapiens) (UniProt P04637); assay: TOX21_p53_BLA_p4_ratio: Tox21 HCT-116 p53 Agonism Beta-lactamase Assay, Ratio, Phase 4 (AID 2283601)
Outline: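 HCT116 cells carrying an inducible beta-lactamase reporter were plated at 4000 cells/well, rested 5 h, then exposed to compounds in DMSO (217-fold dilution) for 16 h at 37C. CCF4-AM substrate was loaded 2 h at room temperature; 460/530 nm emission ratio scored gain-of-signal versus DMSO.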

[6] = TOX21_p53_BLA_p5_viability: Viability Assessment in the Tox21 HCT-116 p53 Agonism Beta-lactamase Assay, Phase 5 (AID 2283600)
Outline: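 Viability came from CellTiter-Glo ATP luminescence, read after 30 min at room temperature. Before this, HCT-116 p53-bla cells (4000/well) had 16 hours of compound exposure at 37C, with DMSO stocks diluted 217-fold on transfer.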

[7] = molecular target: Thyroid hormone receptor alpha (Rattus norvegicus) + Thyroid hormone receptor beta (Rattus norvegicus) (UniProt P18113+P63059); assay: TOX21_TR_LUC_GH3_Antagonist_Followup: Tox21 GH3 Thyroid Hormone Receptor Antagonism Luciferase Follow-Up Assay (AID 2283942)
Outline: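 In a GH3 luciferase reporter line, test chemicals spanning 92 uM to 5nM final are co-incubated 24 h with 1.0 nM T3. Activity is expressed as relative luminescence units and analysed relative to DMSO.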

THRA (gene 7067) = THRA (gene 7067) (UniProt P10827); assay: TOX21_TRA_COA_Antagonist_Followup_ratio: Tox21 Thyroid Hormone Receptor alpha Antagonism through Coactivator Recruitment Follow-Up Assay, Ratio (AID 2283953)
Outline: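 We measured antagonism of T3-type coactivator recruitment using a TR-FRET ratio (emission 520 and 495 nm) between a Tb-labelled anti-GST antibody on TRα LBD (2.5 nM) and SRC-2 peptide (200 nM). Activity was scaled between DMSO and T3 wells.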

[8] = TOX21_TRB_BLA_Antagonist_Followup_viability: Viability Assessment in the Tox21 Thyroid Hormone Receptor beta Antagonism Beta-lactamase (BLA) Follow-Up Assay (AID 2283961)
Outline: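 ATP-based CellTiter-Glo luminescence (30 min, room temperature) run in the same wells as the TRβ-bla readout. Cells: GeneBLAzer HEK293T expressing GAL4-TRβ LBD, exposed 18 h at 37C to compounds at 11 concentrations in triplicate, stripped-serum medium.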

THRB (gene 7068) = THRB (gene 7068) (UniProt P10828); assay: TOX21_TRB_COA_Antagonist_Followup_ratio: Tox21 Thyroid Hormone Receptor beta Antagonism through Coactivator Recruitment Follow-Up Assay, Ratio (AID 2283967)
Outline: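 Coactivator (SRC-2) recruitment to purified GST-TRβ ligand-binding domain is monitored by terbium-to-fluorescein energy transfer, emission ratio 520:495 nm. DMSO wells define 0% and T3 wells 100% activity.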

[9] = TOX21_TR_RXR_BLA_Antagonist_Followup_viability: Viability Assessment in the Tox21 Thyroid Hormone Receptor beta Retinoid X Receptor alpha (RXRa) Antagonism Beta-lactamase (BLA) Follow-Up Assay (AID 2283979)
Outline: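 RXRa-UAS-bla HEK293T cells seeded 2,500/well in phenol red-free DMEM with 2% charcoal-stripped FBS, attached 5 h, then exposed to compounds at 11 concentrations in triplicate for 16 h at 37C/5% CO2. Viability read by CellTiter-Glo ATP luminescence; bidirectional fit versus DMSO.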

[10] = ACEA_ER_AUC_viability: ACEA Biosciences xCELLigence Real-Time Cell Analysis on Estrogen Receptor Agonism for Viability (AID 2283782);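 note: hit means loss of impedance signal meaning reduced cell growth or viability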
Outline: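 Continuous-exposure impedance cell analysis uses T-47D cells in charcoal-stripped serum, eight 1:4 dilutions topping at 100 uM final, biological duplicate. Area under the growth curve at 80 h is fitted against DMSO baseline.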

[11] = CCTE_Harrill_HTTr_Viability_MCF7: CCTE's 6-hour Cell Viability Assessment for the High-Throughput Transcriptomics (HTTr) Platform, in MCF-7 cells cultured in DMEM + 10% fetal bovine serum, Harrill Lab (AID 2284010; active = hit-call score of the fitted dose curve at least 0.9, where 1 is the maximum; inactive = score below 0.9)
Outline: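 Eight-point concentration series, six-hour exposure. Propidium iodide exclusion imaged to assess membrane integrity as a cytotoxicity readout; bidirectional fitting was done with DMSO as negative control and activity baseline.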

[12] = CCTE_Harrill_HTTr_Apoptosis_MCF7: CCTE's 6-hour Apoptosis Assessment for the High-Throughput Transcriptomics (HTTr) Platform, in MCF-7 cells cultured in DMEM + 10% fetal bovine serum, Harrill Lab (AID 2284011; active = hit-call score of the fitted dose curve at least 0.9, where 1 is the maximum; inactive = score below 0.9)
Outline: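 High-content imaging of CellEvent Caspase 3/7 Green signal follows a six-hour exposure, with eight concentrations per chemical. MCF-7 cells grown in DMEM plus 10% fetal bovine serum; activity fitted in both directions against DMSO.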

[13] = CCTE_Harrill_HTTr_CellCount_MCF7: CCTE's Cell Proliferation Assessment for the High-Throughput Transcriptomics (HTTr) Platform, Harrill Lab (AID 2284012);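 note: count of Hoechst-stained nuclei per well by high-content imaging in MCF-7 cells; cells exposed to compound for six hours; intended direction is loss of nuclei count meaning fewer cells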
Outline: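 For this full-screen endpoint, MCF-7 cultures received eight compound dilutions for six hours. Well nuclei counts from Hoechst imaging were analyzed relative to DMSO.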

Measured: AC50

Chain of Cellular tumor antigen p53 (Homo sapiens) (P04637 whole entry, looked up): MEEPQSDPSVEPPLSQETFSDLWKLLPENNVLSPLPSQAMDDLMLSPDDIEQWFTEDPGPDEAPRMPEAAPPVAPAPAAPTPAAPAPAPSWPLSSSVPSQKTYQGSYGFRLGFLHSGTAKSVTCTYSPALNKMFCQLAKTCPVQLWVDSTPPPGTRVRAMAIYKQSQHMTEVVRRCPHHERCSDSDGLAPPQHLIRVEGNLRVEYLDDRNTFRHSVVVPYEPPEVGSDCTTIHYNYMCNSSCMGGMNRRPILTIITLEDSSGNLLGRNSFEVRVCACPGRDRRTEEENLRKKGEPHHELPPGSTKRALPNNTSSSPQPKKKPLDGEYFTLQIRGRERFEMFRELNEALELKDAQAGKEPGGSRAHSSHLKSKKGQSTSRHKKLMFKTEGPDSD
Chain of THRB (gene 7068) (P10828 whole entry, looked up, the tested form may be a part): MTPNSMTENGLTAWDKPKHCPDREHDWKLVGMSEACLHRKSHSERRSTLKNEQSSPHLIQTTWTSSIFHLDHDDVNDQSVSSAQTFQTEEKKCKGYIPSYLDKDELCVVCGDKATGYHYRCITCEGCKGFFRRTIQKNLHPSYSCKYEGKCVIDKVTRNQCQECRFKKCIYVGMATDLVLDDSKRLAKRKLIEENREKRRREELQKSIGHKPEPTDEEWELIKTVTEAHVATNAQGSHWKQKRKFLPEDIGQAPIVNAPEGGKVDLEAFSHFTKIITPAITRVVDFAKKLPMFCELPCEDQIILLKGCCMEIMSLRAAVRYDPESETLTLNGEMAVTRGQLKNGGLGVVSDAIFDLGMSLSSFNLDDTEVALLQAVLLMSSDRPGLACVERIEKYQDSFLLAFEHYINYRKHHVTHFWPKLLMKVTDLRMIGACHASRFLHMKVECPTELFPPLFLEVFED
Chain of THRA (gene 7067) (P10827 whole entry, looked up, the tested form may be a part): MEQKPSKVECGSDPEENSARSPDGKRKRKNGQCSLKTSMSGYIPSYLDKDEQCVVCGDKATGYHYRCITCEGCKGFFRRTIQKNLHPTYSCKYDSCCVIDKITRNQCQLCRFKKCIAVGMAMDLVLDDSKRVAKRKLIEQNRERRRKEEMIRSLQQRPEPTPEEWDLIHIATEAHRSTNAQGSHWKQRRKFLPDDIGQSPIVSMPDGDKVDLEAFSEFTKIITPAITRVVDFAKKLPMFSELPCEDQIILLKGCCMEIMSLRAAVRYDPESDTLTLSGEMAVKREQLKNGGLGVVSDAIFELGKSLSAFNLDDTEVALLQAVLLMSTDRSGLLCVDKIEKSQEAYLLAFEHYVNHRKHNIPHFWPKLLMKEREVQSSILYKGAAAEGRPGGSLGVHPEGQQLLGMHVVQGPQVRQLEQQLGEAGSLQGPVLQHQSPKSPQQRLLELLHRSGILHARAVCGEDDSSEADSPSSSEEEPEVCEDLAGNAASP

CC(C)(O)c1ccccc1
inactive: [1] | [2] | [3] | [4] | [5]

COC(=O)CS
inactive: [1] | [2] | [3] | [4] | [5]

CCN(CC)C(=O)[C@]1(c2ccccc2)C[C@@H]1CN
inactive: [1] | [2] | [3] | [4] | [6] | [5]

O=C(C(=O)c1ccco1)c1ccco1
inactive: [1] | [2] | [3] | [6]

C[Si](Cl)(c1ccccc1)c1ccccc1
inactive: [1] | [2] | [3] | [4] | [5]

C=C(C)C(=O)OC
inactive: [1] | [2] | [3] | [4] | [5]

CN(C)CCC=C1c2ccccc2C=Cc2ccccc21
inactive: [1] | [2] | [3] | [4] | [5]

Cc1ccccc1N=O
inactive: [1] | [2] | [3] | [4] | [5]

CC(C)(C)C(=O)NCCCC(=O)O
inactive: [1] | [2] | [3] | [4] | [6]

C[N+]1(C)[C@@H]2CC(OC(=O)[C@H](CO)c3ccccc3)C[C@H]1[C@@H]1O[C@@H]12 (stereo partly drawn)
inactive: [1] | [2] | [3] | [4] | [6] | [5]

COc1cc2c(cc1OC)[C@@H](c1ccccc1)CN(C)CC2
inactive: [1] | [2] | [3] | [4] | [5]

O=C1CCCc2c1cc1ccc3cccc4ccc2c1c34
inactive: [1] | [3] | [4] | [5]
active: [2] 62.5 µM

C=CCOC(=O)CCCCCCCC
inactive: [1] | [2] | [3] | [4] | [6] | [5]

CC(=O)c1ccc2ccc3ccccc3c2c1
inactive: [2] | [3]
active: [1] 85.8 µM | [4] 80.9 µM | [5] 78.9 µM

Cc1ncsc1CCO
inactive: [1] | [2] | [3] | [4] | [6]

O=C1c2ccccc2C(=O)c2c1ccc(O)c2O
inactive: [1] | [2] | [3] | [4] | [6] | [5]

CCNC(=O)C1CC(C)CCC1C(C)C (stereo not drawn)
inactive: [1] | [2] | [3] | [4] | [5]

O=C(O)CCCCCCC(=O)O
inactive: [1] | [2] | [3] | [4] | [5]

CN1CCC[C@@H]1CCO[C@](C)(c1ccccc1)c1ccc(Cl)cc1
inactive: [1] | [2] | [3] | [4] | [6] | [5]

CC(=O)Nc1cccc(N)c1
inactive: [2] | [3] | [4]
active: [1] 84.4 µM | [5] 79.2 µM

ClC(Cl)Cl
inactive: [1] | [2] | [3] | [4] | [6] | [5]

CC1(C)OC(=O)NC1=O
inactive: [1] | [2] | [3] | [4] | [6] | [5]

COc1ccc(/C=C/C(=O)O)cc1
inactive: [1] | [2] | [3] | [4] | [6] | [5]

CN(C)c1ccc(SC#N)cc1
inactive: [1] | [2] | [3] | [4] | [5]

COc1cc(C(=O)NC2CCCNC2)cc(OC)c1OC (stereo not drawn)
not listed: [6] | [10] | [11] | [12] | [13]
inactive: all other assays above

Nc1nc2c(ncn2COC(CO)CO)c(=O)[nH]1
inactive: [1] | [2] | [3] | [4] | [6] | [5]

NS(=O)(=O)c1ccc(C(=O)O)cc1
inactive: [1] | [2] | [3] | [4] | [6] | [5]

Cc1ccc(O)c(N)c1
inactive: [1] | [2] | [3] | [4] | [6] | [5]

O=C(O)CCc1ccccc1
not listed: [7] | THRA (gene 7067) | [8] | THRB (gene 7068) | [9]
inactive: all other assays above

CCCCCC(C)N (stereo not drawn)
inactive: [1] | [2] | [3] | [4] | [6] | [5]

CC(=O)O[C@H]1CC[C@@]2(C)C(=CC[C@@H]3[C@@H]2CC[C@]2(C)C(c4cccnc4)=CC[C@@H]32)C1
inactive: [1] | [2] | [3] | [5]

CCOC(=O)CC(=O)C(=O)OCC
inactive: [1] | [2] | [3] | [5]

CCC(CO)(CO)CO
inactive: [1] | [2] | [4] | [6]

Cc1cc(C)cc([N+](=O)[O-])c1
inactive: [1] | [2] | [3] | [6] | [5]
